Among all 48,000 compounds or so, about 13,000 (27%) showed an effect of 50% or more. This is one part of the list.
Test system: Wolbachia pipientis
Test: Anti-Wolbachia Cell-Based Screen
Type: functional
Set-up: scale not given: in the data most compounds retested in dose-response had high values
Details: 5 µM

Row | Structure (SMILES) | Percent Effect [%]
1 | CN(C)Cc1cncc2c1CCN(Cc1cnn(C)c1)C2.Cl.Cl.Cl | -9.802
2 | O=C(O)C(F)(F)F.O=C(O)C(F)(F)F.O=C1CO[C@@H]2CN(Cc3cccs3)C[C@H]2N1Cc1ccncc1 | -4.405
3 | CN(C)C(=O)CN1CC[C@@H]2O[C@@H](COCc3cccnc3)CC[C@@H]21.O=C(O)C(F)(F)F.O=C(O)C(F)(F)F | -11.44
4 | CN(C[C@H]1CN2CC[C@H]1C[C@@H]2CNC(=O)c1ccco1)c1ccccc1 | -3.253
5 | CCOc1ccc(-c2cc(CCN)ccc2OC)cc1 | 7.711
6 | O=C(C[C@@H]1COC[C@H]2CN(CC3CC3)C[C@@H]12)NCc1cccnc1.O=C(O)C(F)(F)F.O=C(O)C(F)(F)F | 86.58
7 | CC(C)N(C)C(=O)C1CCC2(CCNCC2)O1.Cl (centres undefined) | -5.93
8 | CN(C)c1nccc(N(C)C2CCN(CC3CCOC3)CC2)n1 (centres undefined) | -1.947
9 | CCN1C[C@@H]2CN(Cc3cccs3)C[C@@H]2C1=O.O=C(O)C(F)(F)F | -3.908
10 | O=C(NC1CCC1)[C@@H]1C[C@@H]2CCN(Cc3ccncc3)C[C@H]2O1.O=C(O)C(F)(F)F.O=C(O)C(F)(F)F | -10.63
11 | CC[C@H]1CN2CC[C@H]1C[C@@H]2CNC(=O)c1ccco1 | -12.57
12 | O=S(=O)(NC[C@H]1C[C@@H]2CCN1C[C@@H]2CN1CCCCC1)c1ccccc1 | -3.393
13 | CS(=O)(=O)N1CCO[C@@H]2CN(Cc3ccncc3)C[C@@H]2C1.O=C(O)C(F)(F)F.O=C(O)C(F)(F)F | 13.84
14 | CC1=N[C@@]2(CC[C@@H]3CN(CC(C)C)C[C@@H]32)C(=O)N1 | -12.28
15 | COc1cc(N2CCC[C@]3(C(=O)O)CN(C(C)C)C[C@@H]3C2)ncn1.O=C(O)C(F)(F)F | 8.121
16 | Cc1cc(CN(C)C(=O)CN2CCCC2=O)no1 | 135.7
17 | O=C(O)C(F)(F)F.O=C(O)C(F)(F)F.O=C(O)C(F)(F)F.c1ccc(CN2CCOC3(CCN(c4ncccn4)CC3)C2)nc1 | -2.349
18 | COCCN(C)C(C)Cc1ccccc1OC (centres undefined) | -4.833
19 | CC[C@H]1CN2CC[C@H]1C[C@@H]2CNCc1cccc(C#N)c1 | 6.24
20 | Cc1cc(CN2CC[C@H]3C[C@H](C(=O)N(C)C)O[C@@H]3C2)no1 | -3.331
21 | c1cc(CN2CCOC3(CCCC3)C2)no1 | -7.47
22 | Cc1ccc(N2CCC3(CCCN3Cc3ccn(C)n3)CC2)nn1.O=C(O)C(F)(F)F | 10.32
23 | COCCN(CCOC)C(=O)c1cn(C(C)(C)C)c2ncccc12 | 135.3
24 | O=C1CO[C@@H]2CN(C3CCOCC3)C[C@H]2N1Cc1ccncc1 | 117.1

Row | Structure (SMILES) | Percent Effect [%]
25 | CC(Cc1c(F)cccc1F)NC(=O)CSCC(N)=O (centres undefined) | -4.817
26 | CC(C)n1[nH]c(=O)c2c1NC(=O)CSC2c1ccc(OCC(N)=O)cc1 (centres undefined) | 116.2
27 | Cc1ccc(CN2C[C@@H]3CN(c4ncc(F)cn4)C[C@@H]3C2)cc1.O=C(O)C(F)(F)F | 6.106
28 | CCS(=O)(=O)N[C@@H]1CN(Cc2cc(C)on2)C[C@@H]2CCCO[C@@H]21.O=C(O)C(F)(F)F | -1.229
29 | CCc1nc(CNC(C)Cn2cccn2)cs1 (centres undefined) | 2.575
30 | O=C(N[C@@H]1CN(Cc2ccccn2)[C@@H]2COC[C@@H]21)C1CCC1.O=C(O)C(F)(F)F | -10.37
31 | O=C(NCC(=O)N1CCC2(CC1)OCCO2)c1ccoc1 | 92.23
32 | CC[C@H]1CN2CC[C@H]1C[C@@H]2CNC(=O)Nc1ccccc1 | -4.877
33 | CC(Cn1ccnc1)NS(=O)(=O)c1ccc(C#N)c(Cl)c1 (centres undefined) | 2.375
34 | COCCn1cc(C(=O)Nc2nc3c(s2)CCC3)c2ccccc21 | 108.8
35 | O=C(O)CC(O)(CC(=O)O)C(=O)O.O[C@@]1(c2ccccn2)CC[C@H]2CN(Cc3cccc(Cl)c3Cl)C[C@H]21 | -2.173
36 | CC(=O)N1CCOCC2(CCCNC2)C1 (centres undefined) | -30.9
37 | Cc1cc(N2CCCC2c2cccnc2)nc(C)n1 (centres undefined) | -8.687
38 | Cc1cnc(N2CCC3(CC2)COCCN(C(C)C)C3)nc1.O=C(O)C(F)(F)F | 7.175
39 | CN(C)CCN(C)C(=O)Cc1ccc2c(c1)OCCO2.O=C(O)CC(O)(CC(=O)O)C(=O)O | 107.5
40 | CC(C)n1[nH]c(=O)c2c1NC(=O)CSC2c1cccc(OCC(N)=O)c1 (centres undefined) | 107.3
41 | COCCN1CCN(c2cc(OC)ncn2)Cc2ccc(C)nc21 | 108.6
42 | CC(=O)N1CCN([C@@H]2CN(C(=O)Cc3ccccc3C)C[C@H]2O)CC1 | 157.7
43 | Cc1cccc(CN2C[C@@H]3COC[C@]3(COCC(=O)N(C)C)C2)n1.O=C(O)C(F)(F)F.O=C(O)C(F)(F)F | 109.1
44 | Cc1cccc(CN2CCN3C(=O)NC[C@H]3C2)n1 | -6.805
45 | CCS(=O)(=O)N1CC[C@H](OC)[C@H]2CN(Cc3ccncc3)C[C@H]21.O=C(O)C(F)(F)F.O=C(O)C(F)(F)F | 4.967
46 | CCOc1ccc(C2SCC(=O)Nc3c2c(=O)[nH]n3C(CC)CC)cc1 (centres undefined) | 117.7
47 | COc1ccc(CC(C)Nc2cccc(F)c2)cc1 (centres undefined) | 103.5
48 | Cc1nc(CN2CC[C@H]3C[C@H](c4ccncn4)O[C@@H]3C2)cs1 | 0.4652

Row | Structure (SMILES) | Percent Effect [%]
49 | COCCN1C[C@@H](C)[C@@]2(COCCN(C(=O)c3ccccn3)C2)C1.O=C(O)C(F)(F)F.O=C(O)C(F)(F)F | -2.288
50 | CN(C)C[C@]12COC[C@H]1CN(Cc1ccccn1)C2.O=C(O)C(F)(F)F.O=C(O)C(F)(F)F.O=C(O)C(F)(F)F | -16.37
51 | O=C(O)C(F)(F)F.O=C(O)C(F)(F)F.O=C1[C@H]2CN(Cc3ccncc3)C[C@H]2CN1c1cncnc1 | -1.722
52 | Fc1cnc(N2CCN3C[C@H](Oc4cccnc4)C[C@H]3C2)nc1.O=C(O)C(F)(F)F.O=C(O)C(F)(F)F.O=C(O)C(F)(F)F | 90.39
53 | O=C(c1ccc(C2CCCN2)s1)N1CCN2CCC1CC2 (centres undefined) | 11.12
54 | O=C(NC1CCC1)[C@H]1C[C@H]2NCCO[C@@H]2C1 | -2.9
55 | CC(Cn1cccn1)NCc1csc(-c2cccs2)n1 (centres undefined) | 1.256
56 | Fc1cnccc1CN1CCC2(CCN2c2ncccn2)C1.O=C(O)C(F)(F)F (centres undefined) | -1.377
57 | CCN1CCN(Cc2nc(C)no2)CC1 | 8.697
58 | Cc1noc(C)c1CN1CCCC2(CCN(C(=O)C3CC3)C2)C1 (centres undefined) | 106.9
59 | O=C(O)C(F)(F)F.O=C(O)C(F)(F)F.c1ccc(CN2CCN3C[C@H](Oc4cncnc4)C[C@H]3C2)nc1 | 117.2
60 | O=C(O)C(F)(F)F.c1ccc(N2CCCC3(CCN(Cc4ccsc4)C3)C2)nc1 (centres undefined) | 92.47
61 | CN(Cc1cc(C2CC2)on1)C(=O)CN1CC(c2ccccc2)CC1=O (centres undefined) | -9.848
62 | CN1CCCC(c2ccc(N3CCOCC3)cn2)C1.Cl (centres undefined) | 96.78
63 | COc1cccc(CC(C)NC(=O)NCc2ccn(C)c2)c1 (centres undefined) | -0.6382
64 | CCN1C(=O)C2(CCN(CCN(C)C)CC2)c2ccccc21.O=C(O)C(F)(F)F.O=C(O)C(F)(F)F | 97.23
65 | O=C1CSC(c2ccc3c(c2)OCO3)c2cn[nH]c2N1 (centres undefined) | 128
66 | O=C(NC[C@H]1C[C@@H]2CCN1C[C@@H]2CN1CCCCC1)Nc1ccccc1 | -4.847
67 | CN(C)CCN1CCO[C@H]2CN(Cc3ccccn3)C[C@H]21.O=C(O)C(F)(F)F.O=C(O)C(F)(F)F.O=C(O)C(F)(F)F.O=C(O)C(F)(F)F | 10.34
68 | Cn1ccnc1CN1CC[C@H]2CO[C@H](CNc3ncccn3)[C@H]2C1.O=C(O)C(F)(F)F.O=C(O)C(F)(F)F.O=C(O)C(F)(F)F | 100.8
69 | CCS(=O)(=O)N1CCC2(C1)C(=O)N(C)CCN2Cc1ccncc1.O=C(O)C(F)(F)F.O=C(O)C(F)(F)F (centres undefined) | -0.1551
70 | Cc1nn(C)c(C)c1C(C(=O)O)N1CC=C(c2ccccc2)CC1 (centres undefined) | -20.97
71 | Cl.Cl.c1cc(CN2CCO[C@@H]3CNC[C@@H]32)cs1 | -7.592
72 | CN(C)C(=O)CN1C[C@@H]2CC[C@H](C1)N(C(=O)Cc1ccccc1Cl)C2 | -1.206

Row | Structure (SMILES) | Percent Effect [%]
73 | CCCN1CCN(C(=O)c2cncnc2C)[C@H]2CS(=O)(=O)C[C@H]21 | 18.46
74 | CN1C[C@H](NC(=O)c2cscn2)[C@@H]2OCCC[C@@H]21.O=C(O)C(F)(F)F | 111.9
75 | CCOCCNC1(c2ccc(Cl)cc2)CCOCC1 | -4.765
76 | O=S(=O)(c1ccccc1)N1C[C@@H]2CCN[C@@H]2C1 | -39.01
77 | CC(Cc1c(F)cccc1F)NC(=O)Nc1cnn(CC(N)=O)c1 (centres undefined) | 0.8263
78 | CC(C)(C)c1cc(=O)[nH]c(C2(N)CCCCC2)n1.Cl | -23.57
79 | COC[C@]12COC[C@H]1CN(Cc1ccc3ccccc3n1)C2.O=C(O)C(F)(F)F.O=C(O)C(F)(F)F | -16.09
80 | CCNC(=O)CN1CCSC2(CCCCC2)C1 | -30.52
81 | O=C(O)C(F)(F)F.O=C(O)C(F)(F)F.c1ccc(COC[C@H]2CC[C@H]3[C@H](CCN3Cc3cccs3)O2)nc1 | 0.5679
82 | O=C(CC[C@@H]1CCCN2CCCC[C@H]12)NCCc1cc(O)ncn1 | -16.08
83 | CCOC(=O)N1CCCC2(CCCNC2)C1.Cl (centres undefined) | -10.87
84 | Cc1cc(Cl)ccc1C(=O)C1CCCN(Cc2cnc(N(C)C)s2)C1 (centres undefined) | 5.845
85 | CC1(C)C(C(=O)NCCC2CN(Cc3c[nH]cn3)CCO2)C1(C)C (centres undefined) | -1.625
86 | CN1CCC2(CC1)C(=O)N(C)c1ccc(F)cc12.Cl | -19.58
87 | Fc1cccnc1O[C@@H]1CC[C@H]2[C@H]1OCCN2Cc1nccs1.O=C(O)C(F)(F)F.O=C(O)C(F)(F)F | 0.8031
88 | Cc1cnc(N2C[C@H]3CCN(CC4CC4)C[C@H]3C2)nc1.O=C(O)C(F)(F)F | 15.24
89 | CC(C)N(C)Cc1cncc2c1CCN(Cc1ccoc1)C2.Cl.Cl.Cl | 91.96
90 | CNCc1cn(C[C@H]2CC3CCN2C[C@@H]3C(=O)Nc2ccccc2)nn1 (some centres undefined) | -4.498
91 | N#Cc1cccc(N2CCCC3(CNCCO3)C2)n1.O=C(O)C(F)(F)F.O=C(O)C(F)(F)F (centres undefined) | 1.133
92 | O=S1(=O)N(c2ccccc2)C[C@H](O)[C@]12CCNC2 | 107
93 | Cc1ccc(CN2CCO[C@H]3[C@H](OCc4cccnc4)CC[C@@H]32)o1.O=C(O)C(F)(F)F.O=C(O)C(F)(F)F | 105.6
94 | COCCN1CCC2(CCCN(c3ncc(F)cn3)C2)C1 (centres undefined) | 7.957
